Compound activity deposited in PubChem BioAssay by several laboratories.
Bead autofluor – counter-screen for toxin protease inhibitors: compound fluorescence; compound autofluorescence counterscreen, microsphere flow cytometry; hits give high values; fluorescence intensity (no concentration beside the values); hit rate 3.1% among 360,000; AID 624483; in the data active = fluorescence intensity above about 16000; inconclusive = no clear call, values can overlap the other calls
MazEF act – activators of E. coli MazEF toxin-antitoxin RNase, primary screen, biochemical, fluorescence, uHTS; Endoribonuclease toxin MazF (Escherichia coli (strain K12)), P0AE70; activation, % at 20 µM; hit rate 0.32% among 350,000; FAM/BHQ RNA-DNA oligo cleavage fluorescence, 5 h; in the data active = activation above about 50%
BoNT-A LC inh2 – BoNT/A light chain protease inhibitors, primary screen, biochemical, flow cytometry, MLPCN library | inhibition, % at 10 µM | multiplex microsphere protease substrate cleavage | Botulinum neurotoxin type A light chain protease (Clostridium botulinum A str. ATCC 3502) | AID 588499, 2011 | hit rate 0.17% among 360,000; note: plate controls were buffer without enzyme for full effect and enzyme alone for no effect
BoNT-F LC inh – BoNT/F light chain protease inhibitors, primary screen, biochemical, flow cytometry, MLPCN library; Botulinum neurotoxin type F light chain protease (Clostridium botulinum); Multiplex microsphere protease cleavage assay; inhibition, % at 10 µM; hit rate 0.22% among 360,000; AID 588497, 2011; in the data active = inhibition above about 35%, passing the limit was not always enough; inconclusive = no clear call, values can overlap the other calls; note: plate controls were buffer without enzyme for full effect and enzyme alone for no effect
Anthrax LF inh2 – Bacillus anthracis LF protease inhibitors, primary screen, biochemical, multiplex microsphere, MLPCN library. Lethal factor (Bacillus anthracis), P15917. multiplex microsphere protease cleavage assay. inhibition, % at 10 µM. hit rate 0.12% among 360,000. AID 588501, 2011; note: plate controls were buffer without enzyme for full effect and enzyme alone for no effect
Target sequence (P15917 whole entry, looked up): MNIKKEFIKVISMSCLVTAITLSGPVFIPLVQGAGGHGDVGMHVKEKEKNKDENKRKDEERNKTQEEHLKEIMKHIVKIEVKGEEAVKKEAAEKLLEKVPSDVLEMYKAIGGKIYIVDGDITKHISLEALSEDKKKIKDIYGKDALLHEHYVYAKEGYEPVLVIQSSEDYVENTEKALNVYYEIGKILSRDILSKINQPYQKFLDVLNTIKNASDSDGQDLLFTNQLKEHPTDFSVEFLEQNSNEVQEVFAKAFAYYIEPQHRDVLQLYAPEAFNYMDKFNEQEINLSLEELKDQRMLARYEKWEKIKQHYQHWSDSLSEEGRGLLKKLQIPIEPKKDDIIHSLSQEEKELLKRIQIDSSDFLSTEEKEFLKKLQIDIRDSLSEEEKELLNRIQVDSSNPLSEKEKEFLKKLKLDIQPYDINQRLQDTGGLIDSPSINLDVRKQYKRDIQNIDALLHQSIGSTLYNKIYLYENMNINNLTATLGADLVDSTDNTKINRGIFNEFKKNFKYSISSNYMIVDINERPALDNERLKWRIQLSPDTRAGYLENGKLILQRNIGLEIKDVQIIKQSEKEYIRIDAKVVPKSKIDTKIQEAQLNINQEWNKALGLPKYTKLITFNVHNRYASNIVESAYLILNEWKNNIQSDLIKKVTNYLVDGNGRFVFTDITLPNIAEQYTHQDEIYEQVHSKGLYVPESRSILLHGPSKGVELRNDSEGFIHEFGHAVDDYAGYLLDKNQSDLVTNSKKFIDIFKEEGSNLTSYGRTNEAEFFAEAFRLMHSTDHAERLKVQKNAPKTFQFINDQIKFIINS
* hit, by the source's call; i = inactive; ? = inconclusive; . = no result given. A selection: hits, their analogues and other compounds. The true share with any hit is near 3.6%. Cut-off read from the data, not from the text of the source, unless noted: active = inhibition above about 30%; inconclusive = no clear call, values can overlap the other calls; inactive = below that.

SMILES | Bead autofluor | MazEF act | BoNT-A LC inh2 | BoNT-F LC inh | Anthrax LF inh2
Cc1ccc(C(O)c2ccc(-n3ccnc3)cc2)cc1 (centres undefined) | 3494 | 4.8 | -3.9 | 16.9 | 14.8
COC(=O)CSc1nnc(-c2ccc(S(=O)(=O)N3CCC(C)CC3)cc2)o1 | . | 4.3 | . | . | .
Cn1c(CO)cnc1SCc1c(Cl)cccc1Cl | 22193* | -14.3 | ? | -1.2 | -1.3
O=C(Cn1nc(C(F)F)cc1C(F)F)NNC(=S)Nc1ccc(Cl)cc1 | 23616* | -0.9 | -4.1 | -4.4 | -1.4
CCOc1cc(C2NC(=O)NC(C)=C2C(=O)NCc2ccccc2)c(Cl)cc1O (centres undefined) | 20868* | 6.8 | -0.2 | 0.6 | 0.4
Cc1ccc(NC(=O)CSc2nnc(-c3ccncc3)o2)cc1 | 13604 | -0.5 | 6.2 | 8.3 | -18.1
CCCCN(C(=O)c1ccc(S(=O)(=O)N2CCCCC2)cc1)C1CCS(=O)(=O)C1 (centres undefined) | 5108 | -19.5 | 0.9 | 14.1 | 1.9
CCOC(=O)CSc1nnc2n(C3CCCCC3)c(=O)c3c4c(sc3n12)CCCC4 | 23468* | -5.1 | -0.4 | -2.1 | -2.0
COc1ccc(NC(=O)c2ccccc2Oc2ccccc2)c(OC)c1 | 2964 | 4.9 | 0.7 | -3.3 | -4.8
COc1cc(/C=N/N2CCN(c3ccccc3OC)CC2)ccc1O | 16130* | -8.2 | ? | 0.4 | -5.0
O=C(COc1ccc(Cl)cc1)N(Cc1ccccc1)c1nc(-c2ccccc2)cs1 | 5339 | -6.3 | -1.0 | -19.3 | -2.2
COc1ccc(N2CCN(C3CC(=O)NC3=O)CC2)cc1 (centres undefined) | 24614* | -8.3 | ? | -9.5 | -4.6
CCOc1ccc(C2=Nn3c(nnc3-c3ccc(OC)cc3)SC2)cc1 | 17851* | 11.3 | 5.3 | 7.2 | -11.6
CCn1c(=O)c2c(O)cc(=O)oc2c2ccccc21 | 22829* | -4.3 | ? | -2.5 | 3.0
Cc1cc(=O)[nH]c(/N=C(\N)Nc2ccc(SC(F)F)cc2)n1 | 3830 | 5.9 | 0.1 | -3.3 | -0.6
Cc1n[nH]c(=S)n1/N=C/c1ccccc1OCc1ccc(Cl)cc1 | 19713* | 9.7 | ? | -1.8 | 0.8
Cc1ccc(Nc2c([N+](=O)[O-])c(=O)n(C)c3ccccc23)cc1C | 21534* | 12.5 | 5.8 | 3.3 | 1.9
Cc1nnc(N2C(=O)C(O)=C(C(=O)c3ccco3)C2c2ccc(C(C)(C)C)cc2)s1 (centres undefined) | 3438 | 191.9* | 0.5 | -11.1 | 0.0
CCNC(=O)C1(C)CCN1CCC(=O)c1ccc(C)cc1 (centres undefined) | 2861 | . | -0.3 | -2.2 | -8.5
O=C(Nc1ccccc1Oc1ccccc1)c1cccc([N+](=O)[O-])c1 | 20430* | -6.9 | ? | -2.8 | -1.4
O=C(CN1CCCCCC1)Nc1ccc(Cl)cn1 | 3798 | -3.7 | -0.6 | -0.8 | -1.7
Cc1ccc(OCC(O)CN2CCN(c3ccc(C)cc3)CC2)cc1 (centres undefined) | 4328 | -2.4 | -0.8 | ? | -5.2
COC(=O)c1sc(N)c(C(=O)OC)c1COC(=O)C1CC(=O)N(Cc2ccco2)C1 (centres undefined) | 21636* | -10.7 | 2.0 | 1.2 | -0.1
CC(C)c1nnc(NC(=O)CSc2nc3ccccc3s2)s1 | 20149* | -0.3 | 3.9 | 5.2 | -11.6
CC(C)C(=O)NC(=S)Nc1c(Cl)ccc2nsnc12 | 5884 | 6.9 | -0.1 | 2.6 | 2.1
SMILES | Bead autofluor | MazEF act | BoNT-A LC inh2 | BoNT-F LC inh | Anthrax LF inh2
Fc1ccc(-c2nc3ccc(Cl)cn3c2Cc2cccc(F)c2)cc1 | 9095 | . | 2.1 | 1.1 | 6.7
COc1ccc(-n2c(=O)cc(N3CCOCC3)[nH]c2=O)cc1 | 19939* | -0.7 | -1.4 | 0.8 | -1.1
COc1ccc(OC)c(S(=O)(=O)N2CCCC(C(=O)NCCN3CCOCC3)C2)c1 (centres undefined) | 3658 | 5.0 | 4.9 | 9.7 | -0.7
CCNC(=O)C1(C)CCN(C(=O)c2ccc3ccccc3c2)C1 (centres undefined) | 3846 | . | -0.1 | 0.1 | -6.1
COc1cc(F)ccc1CN1CCC(C(=O)Nc2ccc(Oc3ccccc3)nc2)CC1 | 6119 | 7.0 | 0.1 | 4.0 | 0.0
CCCCNC(=S)NNC(=O)c1csc(C)c1 | 22322* | 3.5 | 0.3 | -1.6 | -2.6
O=C(O)C1C2CCCCC2=C2CCCCC2C1C(=O)O (centres undefined) | 18813* | -8.8 | ? | 2.7 | -0.1
COc1cc2[nH]c(=O)n(CCCCCC(=O)NCCCN3CCCC3=O)c(=O)c2cc1OC | 16148* | 0.0 | 0.9 | 0.8 | -3.2
O=C1CC(C(=O)N(c2ccc(F)cc2)C(C(=O)NC2CCCC2)c2ccccn2)CS1 (centres undefined) | 22756* | -0.3 | 1.0 | -0.2 | -0.8
COC(CNC(=O)c1ccc2c(c1)nc(C)n2-c1cccc(F)c1)OC | 21945* | -3.9 | -5.1 | -4.0 | 1.1
C/C(=N\O)C(C)(C)Nc1ccc(Br)cc1 | . | 53.0* | . | . | .
COc1cccc(CC(=O)N(C)C2CCCN(Cc3ccccc3F)C2)c1 (centres undefined) | 3540 | 5.4 | 0.6 | 8.1 | 3.5
COc1ccc(-c2nnc(SCC(=O)OC3CCCCC3)o2)cc1OC | 19136* | 8.1 | 2.6 | 4.6 | -0.8
CCn1nc(C(=O)OCC(=O)c2c[nH]c3ccccc23)c2ccccc2c1=O | 10209 | 5.2 | 44.7* | -17.5 | 38.0*
O=C(Nc1nc2ccc(S(=O)(=O)N3CCCCC3)cc2s1)c1ccncc1 | 3655 | -3.4 | 0.6 | -7.4 | -1.1
CCCCC(CC)C1OCC(CN2CCCC2)O1 (centres undefined) | 19353* | 8.1 | ? | 11.3 | -2.8
CCCN1CCc2c(sc3nc(SCC)n(-c4ccc(OC)cc4)c(=O)c23)C1 | 4205 | 5.7 | 40.3* | 11.3 | 28.9
COc1ccc(O)c(/C=N/NC(=O)CCC(=O)Nc2ccc(F)cc2)c1 | 3360 | 2.6 | -2.6 | -7.4 | 5.1
O=C(COC(=O)c1ccc(Br)o1)Nc1nc2ccccc2s1 | 16288* | 5.3 | 0.2 | -2.9 | -1.3
C=CCN(c1ccccc1)S(=O)(=O)c1cccc(C(=O)NCC(c2ccc(OC)cc2)N2CCCCC2)c1 (centres undefined) | 6047 | -5.0 | ? | 2.8 | -8.1
C=CCn1c(SCc2c(C)noc2C)nc2sc3c(c2c1=O)CCCC3 | 10261 | 3.7 | -0.9 | -10.1 | -4.0
O=C(c1ccccc1)c1ccc(O)cc1O | 4936 | i | -1.0 | 0.0 | 2.6
COc1ccc(CC(=O)NCc2ccccc2)cc1OC | 4181 | 7.0 | -0.6 | ? | -2.1
Cc1cccc(Cn2nnc3c2C(=O)c2ccccc2C3=O)c1 | 16137* | -1.1 | -0.2 | -3.2 | -1.6
N#Cc1ccc(CN2CCN(C(=O)c3ccccc3)CC2)c(Cl)c1 | 21609* | -2.2 | ? | -6.7 | -4.3
O=C(Nc1cnccn1)C1c2ccccc2Oc2ccccc21 | 19665* | 5.1 | 1.6 | 1.7 | -0.8
O=C(NCCc1c[nH]c2ccccc12)C(=O)NCC(c1ccco1)N1CCN(c2ccccc2)CC1 (centres undefined) | 2246 | -5.0 | -0.8 | -1.7 | -4.3
